# Results as given in the supplement of paper PMC6089552.
# About 300 (9.4%) of roughly 3,200 compounds showed activity. The sample holds actives, similar compounds and a random draw of the others, so the mix is not that of the screen. A number with no mark means an inactive call.
# Tested on: A673/TR/shEF
# Assay: cell viability (LOESS-normalised, relative to median of negative controls) (log2 ratio); higher = more viable cells (less compound effect), active = hit call of the paper (over 3 MAD below the median)
# Settings: treatment time: 72 h
# Summary of the method: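 For three days, A673/TR/shEF Ewing sarcoma cells in 384-well plates (1,500 per well) were treated with library compounds at two or more concentrations or with DMSO controls, after doxycycline had been added or withheld 24 h beforehand to induce EWS-FLI1 shRNA knockdown. Viability was read by CellTiter-Glo luminescence on an Envision reader. The data were LOESS-corrected per plate, divided by the median of negative controls and log2-transformed.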
# [1] = 0.25 µM, library screen: screen1, EWS-FLI1 expression: high (no doxycycline)
# [2] = 0.25 µM, library screen: screen1, EWS-FLI1 expression: low (doxycycline-induced shRNA knockdown)
# [3] = 2.5 µM, library screen: screen1, EWS-FLI1 expression: high (no doxycycline)
# [4] = 2.5 µM, library screen: screen1, EWS-FLI1 expression: low (doxycycline-induced shRNA knockdown)
# [5] = 0.25 µM, library screen: screen2, EWS-FLI1 expression: high (no doxycycline)
# [6] = 0.25 µM, library screen: screen2, EWS-FLI1 expression: low (doxycycline-induced shRNA knockdown)
# [7] = 2.5 µM, library screen: screen2, EWS-FLI1 expression: high (no doxycycline)
# [8] = 2.5 µM, library screen: screen2, EWS-FLI1 expression: low (doxycycline-induced shRNA knockdown)
smiles,measurement,setting,value
CSc1nc(NC(C)C)nc(NC(C)C)n1,cell viability (log2),[1],0.0904
same,cell viability (log2),[2],-0.0688
same,cell viability (log2),[3],0.0234
same,cell viability (log2),[4],0.0938
CNC(=O)O/N=C(\C)SC,cell viability (log2),[1],0.0466
same,cell viability (log2),[2],0.0661
same,cell viability (log2),[3],0.0904
same,cell viability (log2),[4],0.143
O=C1C=C2C(=CCOC2O)O1 (centres undefined),cell viability (log2),[1],-0.259 (active)
same,cell viability (log2),[2],0.05
same,cell viability (log2),[3],-2.95 (active)
same,cell viability (log2),[4],-0.992 (active)
C=CCN1CC[C@@]2(C)c3cc(O)ccc3CC1[C@@H]2C,cell viability (log2),[5],0.194
same,cell viability (log2),[6],0.135
same,cell viability (log2),[7],0.028
same,cell viability (log2),[8],0.047
N#C[C@H](O[C@@H]1O[C@H](CO[C@@H]2O[C@H](CO)[C@@H](O)[C@H](O)[C@H]2O)[C@@H](O)[C@H](O)[C@H]1O)c1ccccc1,cell viability (log2),"0.025 µM, library screen: screen2, EWS-FLI1 expression: high (no doxycycline)",0.166
same,cell viability (log2),"0.025 µM, library screen: screen2, EWS-FLI1 expression: low (doxycycline-induced shRNA knockdown)",0.0523
same,cell viability (log2),[1],0.122
same,cell viability (log2),[2],-0.00438
same,cell viability (log2),[5],0.174
same,cell viability (log2),[6],0.00657
same,cell viability (log2),[3],0.113
same,cell viability (log2),[4],0.0319
same,cell viability (log2),[7],0.1
same,cell viability (log2),[8],0.0264
same,cell viability (log2),"25 µM, library screen: screen2, EWS-FLI1 expression: high (no doxycycline)",0.202
same,cell viability (log2),"25 µM, library screen: screen2, EWS-FLI1 expression: low (doxycycline-induced shRNA knockdown)",0.0554
CC(=O)[C@H]1CC[C@H]2[C@@H]3CC[C@H]4C[C@H](O)CC[C@]4(C)[C@H]3C(=O)C[C@]12C,cell viability (log2),[5],0.0616
same,cell viability (log2),[6],0.101
same,cell viability (log2),[7],-2.77 (active)
same,cell viability (log2),[8],-0.524 (active)
CC(=O)[C@H]1CC[C@H]2[C@@H]3CC[C@H]4C[C@H](O)CC[C@]4(C)[C@H]3CC[C@]12C,cell viability (log2),[5],0.267
same,cell viability (log2),[6],0.093
same,cell viability (log2),[7],0.266
same,cell viability (log2),[8],0.165
CC(=O)[C@H]1CC[C@H]2[C@@H]3CC[C@H]4C[C@@H](O)CC[C@]4(C)[C@H]3CC[C@]12C,cell viability (log2),[1],0.0984
same,cell viability (log2),[2],0.068
same,cell viability (log2),[3],0.0674
same,cell viability (log2),[4],0.135
CNC(=O)Oc1cccc2c1OC(C)(C)C2,cell viability (log2),[1],0.0513
same,cell viability (log2),[2],0.0685
same,cell viability (log2),[3],0.07
same,cell viability (log2),[4],0.106
ClC1=C(Cl)[C@]2(Cl)[C@@H]3[C@@H]4C[C@@H]([C@H]5O[C@@H]45)[C@@H]3[C@@]1(Cl)C2(Cl)Cl,cell viability (log2),[1],0.163
same,cell viability (log2),[2],0.0877
same,cell viability (log2),[3],0.115
same,cell viability (log2),[4],0.192
CC(=O)OC1CCC23C(=O)OC45CCC(C6=CC(=O)OC6)C4(C)CCC2C5CCC3(O)C1 (centres undefined),cell viability (log2),[1],-0.0349
same,cell viability (log2),[2],-0.171
same,cell viability (log2),[3],-1.11 (active)
same,cell viability (log2),[4],-1.12 (active)
C[C@]12CC[C@H]3[C@@H](CC[C@]4(O)C[C@@H](O)CC[C@]34C=O)[C@@]1(O)CC[C@@H]2C1=CC(=O)OC1,cell viability (log2),[1],0.0251
same,cell viability (log2),[2],-0.17
same,cell viability (log2),[3],-1.21 (active)
same,cell viability (log2),[4],-1.3 (active)
CC(=O)O[C@H]1CC[C@@]2(C)C(=CCC3C2CC[C@]2(C)C(=O)CCC32)C1 (some centres undefined),cell viability (log2),[1],0.0955
same,cell viability (log2),[2],0.0874
same,cell viability (log2),[3],0.042
same,cell viability (log2),[4],0.106
CC(=O)O[C@H]1CC[C@]2(C=O)C3CC[C@]4(C)[C@@H](C5=CC(=O)OC5)CC[C@]4(O)C3CC[C@]2(O)C1 (some centres undefined),cell viability (log2),[1],0.0163
same,cell viability (log2),[2],-0.145
same,cell viability (log2),[3],-1.12 (active)
same,cell viability (log2),[4],-1.15 (active)
